Reference: PubChem BioAssay
Active and inactive are the calls of the source. Unless noted, the rule behind the calls is not given here.

What was measured:
[1] = tested on: Wnt5a (protein binding on small-molecule microarray); assay: Wnt5a binders on small-molecule microarray, primary screen, biophysical, 635/667 nm fluorescence (AID 1142); settings: 635 nm fluorescence, higher = more signal;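 note: fluorescence read at 667 nm with signal to noise per printed feature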
[2] = cell viability in Huh7 cells, primary screen, cytotoxicity control for HCV replication inhibitor project, CellTiter-Glo luminescence, basal, 48 h (AID 1143); settings: Huh7 HCV replicon, higher = more signal, called active from +8 up or from −8 down;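 note: Huh7 hepatoma cells carrying a hepatitis C replication reporter with no stimulus; test concentration not given here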
[3] = P. aeruginosa biofilm formation inhibitors, primary screen, PAO1 strain, BacTiter-Glo luminescence, LB-PBS (AID 1144); settings: 12 h, higher = more signal
[4] = CREB reporter modulators without forskolin, primary screen, cell-based, PC12, CRE-LacZ reporter, unstimulated (AID 1145); settings: no forskolin, luminescence, 4.5 h, higher = more signal, called active from +8 up or from −8 down
[5] = CREB reporter modulators under forskolin, primary screen, cell-based, PC12, CRE-LacZ reporter, forskolin-stimulated (AID 1146); settings: luminescence, 4.5 h, higher = more signal, called active from +8 up or from −8 down;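 note: PC12 cells with 6xCRE LacZ reporter stimulated by forskolin 10 µM; beta-galactosidase reporter signal reflecting CREB driven transcription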
[6] = target: Streptavidin (Streptomyces avidinii) (UniProt P22629); assay: streptavidin binders on small-molecule microarray, primary screen, artefact control for SMM compound annotation, biophysical, 635/667 nm fluorescence (AID 1147); settings: streptavidin binding, higher = more signal;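 note: signal reflects streptavidin binding to arrayed compounds as a control protein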
[7] = small-molecule binders of probe aInhba, primary screen, biochemical, small-molecule microarray, 635/667 nm fluorescence (AID 1148); settings: higher = more signal;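 note: score merges 667nm spot fluorescence with signal-to-noise for antibody binding to printed compounds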
Torsin-1A (Homo sapiens) [8] = target: Torsin-1A (Homo sapiens) (UniProt O14656); assay: torsin A binders from cell lysate, primary screen, small-molecule microarray, wild-type, 635/667 nm (AID 1149); settings: COS7 hTOR1A-WT lysate, 635 nm fluorescence, higher = more signal
Torsin-1A (Homo sapiens) [9] = target: Torsin-1A (Homo sapiens) (UniProt O14656); assay: small-molecule binders of mutant TOR1A in lysate, primary screen, cell lysate, small-molecule microarray, COS7 lysate, 635/667 nm fluorescence (AID 1150); settings: COS7 hTOR1A mutant lysate, 635 nm fluorescence, higher = more signal;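 note: score pools 667 nm emission and signal to noise measuring lysate protein binding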
[10] = tested on: Sonic hedgehog protein (Shh); assay: small-molecule binders of Shh protein, primary screen, biochemical, small-molecule microarray, 635/667 nm fluorescence (AID 1151); settings: small-molecule microarray binding, 635 nm fluorescence; higher = more signal;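 note: Shh protein binding to compounds spotted on small-molecule microarray slides; score combines spot fluorescence intensity with signal-to-noise across triplicate slides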
[11] = E. coli DRC41 culture turbidity changes, primary screen, E. coli filamentation inducer project, strain DRC41, OD650, 48 h (AID 1152);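 note: E. coli MC1000 strain DRC41 lacking acrAB efflux pump and sulA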; settings: E. coli DRC41 (acrAB sulA), higher = more signal, called active from +8 up or from −8 down
[12] = small-molecule binders of probe aLefty1, primary screen, biochemical, small-molecule microarray, 635/667 nm fluorescence (AID 1153); settings: higher = more signal;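 note: score merges spot fluorescence with signal-to-noise ratio from the scanned slide images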
[13] = PSAC antagonists in infected red cells, primary screen, cell-based, P. falciparum Indochina, OD700, 1 h (AID 1154); settings: P. falciparum Indochina infected RBC osmotic lysis, higher = more signal, called active from +8 up or from −8 down
[14] = PSAC antagonists in infected red cells, primary screen, cell-based, P. falciparum Indochina, OD700, 2 h (AID 1155);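 note: lysis reports solute entry through the parasite surface anion channel PSAC; channel blockers reduce lysis of infected cells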; settings: P. falciparum Indochina infected erythrocytes, osmotic lysis OD700; higher = more signal, called active from +8 up or from −8 down
[15] = osmotic lysis modulators in infected erythrocytes, primary screen, PSAC antagonist project, cell-based, P. falciparum Indochina, OD700, 3 h (AID 1156); settings: higher = more signal, called active from +8 up or from −8 down
[16] = PSAC antagonists in infected red cells, primary screen, cell-based, P. falciparum Indochina, OD700, 18 h (AID 1157); settings: P. falciparum Indochina infected erythrocytes, osmotic lysis OD700, 18 h; higher = more signal, called active from +8 up or from −8 down
[17] = modulators of S6 phosphorylation in cells, primary screen, cell-based, A549, cytoblot, luminescence, serum-stimulated (AID 1158); settings: A549 phospho-S6 cytoblot, 5 h, higher = more signal;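 note: serum-stimulated A549 lung adenocarcinoma cells; signal is phosphorylated S6 detected by cytoblot immunostaining with HRP secondary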
[18] = target: NADPH oxidase 2 (Homo sapiens) (UniProt P04839); assay: NOX2-dependent H2O2 signal modulators, primary screen, NOX inhibitor project, cell-based, HEK293-NOX2, PMA-stimulated, Amplex Red fluorescence (AID 1159); settings: 45 min, higher = more signal, called active from +8 up or from −8 down; note: test concentration not given here
[19] = target: NADPH oxidase 4 (Homo sapiens) (UniProt Q9NPH5); assay: NOX4-dependent H2O2 signal modulators, primary screen, NOX inhibitor project, cell-based, HEK293-NOX4, tetracycline-induced, Amplex Red fluorescence (AID 1160); settings: 45 min, higher = more signal, called active from +8 up or from −8 down
[20] = target: NADPH oxidase 5 (Homo sapiens) (UniProt Q96PH1); assay: NOX5-dependent H2O2 signal modulators, primary screen, NOX inhibitor project, cell-based, HEK293-NOX5, Amplex Red fluorescence (AID 1161); settings: HEK293-NOX5, ionomycin, 45 min, higher = more signal
Sequence of NADPH oxidase 5 (Homo sapiens) (Q96PH1 whole entry, looked up): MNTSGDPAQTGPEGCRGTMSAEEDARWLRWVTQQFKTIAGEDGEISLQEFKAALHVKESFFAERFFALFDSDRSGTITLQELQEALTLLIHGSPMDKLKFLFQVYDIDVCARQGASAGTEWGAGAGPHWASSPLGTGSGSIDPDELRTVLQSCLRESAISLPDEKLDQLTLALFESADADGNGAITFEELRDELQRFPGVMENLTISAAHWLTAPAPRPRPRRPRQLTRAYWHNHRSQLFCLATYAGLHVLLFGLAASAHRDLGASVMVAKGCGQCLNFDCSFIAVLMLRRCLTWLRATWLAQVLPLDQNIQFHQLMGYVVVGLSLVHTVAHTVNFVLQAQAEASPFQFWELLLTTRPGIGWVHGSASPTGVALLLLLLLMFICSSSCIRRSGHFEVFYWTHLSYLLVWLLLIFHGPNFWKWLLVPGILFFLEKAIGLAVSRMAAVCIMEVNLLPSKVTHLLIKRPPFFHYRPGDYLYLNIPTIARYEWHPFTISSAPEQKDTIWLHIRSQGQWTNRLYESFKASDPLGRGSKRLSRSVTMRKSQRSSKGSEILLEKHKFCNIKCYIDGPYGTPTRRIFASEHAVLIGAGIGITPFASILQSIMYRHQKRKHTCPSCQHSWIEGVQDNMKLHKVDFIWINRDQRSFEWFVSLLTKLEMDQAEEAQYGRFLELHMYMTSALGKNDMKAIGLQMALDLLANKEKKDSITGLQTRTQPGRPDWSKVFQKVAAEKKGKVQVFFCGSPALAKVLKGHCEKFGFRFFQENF

Sequence of NADPH oxidase 4 (Homo sapiens) (Q9NPH5 whole entry, looked up): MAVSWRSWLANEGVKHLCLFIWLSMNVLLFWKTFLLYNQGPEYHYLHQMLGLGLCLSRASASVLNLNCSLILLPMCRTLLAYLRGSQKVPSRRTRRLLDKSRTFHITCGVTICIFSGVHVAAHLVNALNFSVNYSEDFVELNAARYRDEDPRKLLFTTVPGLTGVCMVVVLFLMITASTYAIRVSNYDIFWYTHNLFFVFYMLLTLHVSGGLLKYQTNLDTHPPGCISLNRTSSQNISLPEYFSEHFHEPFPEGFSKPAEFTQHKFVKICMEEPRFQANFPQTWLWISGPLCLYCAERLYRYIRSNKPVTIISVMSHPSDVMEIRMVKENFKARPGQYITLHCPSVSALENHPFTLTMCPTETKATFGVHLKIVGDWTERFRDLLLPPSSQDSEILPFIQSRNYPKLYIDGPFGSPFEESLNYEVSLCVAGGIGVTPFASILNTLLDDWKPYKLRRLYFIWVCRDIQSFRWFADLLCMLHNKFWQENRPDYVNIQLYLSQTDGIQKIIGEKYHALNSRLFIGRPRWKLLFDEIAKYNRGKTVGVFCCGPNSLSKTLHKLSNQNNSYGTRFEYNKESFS
Sequence of NADPH oxidase 2 (Homo sapiens) (P04839 whole entry, looked up): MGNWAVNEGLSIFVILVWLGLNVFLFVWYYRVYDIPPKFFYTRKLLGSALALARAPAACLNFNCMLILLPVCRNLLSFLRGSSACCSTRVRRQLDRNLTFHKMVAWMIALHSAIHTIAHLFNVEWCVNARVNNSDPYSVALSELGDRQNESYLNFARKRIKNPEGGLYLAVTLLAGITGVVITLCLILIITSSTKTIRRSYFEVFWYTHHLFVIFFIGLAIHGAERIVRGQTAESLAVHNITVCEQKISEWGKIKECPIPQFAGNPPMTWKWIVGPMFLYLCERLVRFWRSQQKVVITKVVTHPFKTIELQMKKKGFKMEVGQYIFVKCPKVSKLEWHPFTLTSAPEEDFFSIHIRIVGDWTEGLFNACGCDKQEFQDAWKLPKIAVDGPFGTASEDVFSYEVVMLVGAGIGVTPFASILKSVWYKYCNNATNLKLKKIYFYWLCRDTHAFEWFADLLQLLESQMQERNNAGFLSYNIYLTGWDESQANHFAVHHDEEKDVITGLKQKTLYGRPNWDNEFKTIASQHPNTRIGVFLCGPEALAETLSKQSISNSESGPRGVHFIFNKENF
Sequence of Torsin-1A (Homo sapiens) (O14656 whole entry, looked up): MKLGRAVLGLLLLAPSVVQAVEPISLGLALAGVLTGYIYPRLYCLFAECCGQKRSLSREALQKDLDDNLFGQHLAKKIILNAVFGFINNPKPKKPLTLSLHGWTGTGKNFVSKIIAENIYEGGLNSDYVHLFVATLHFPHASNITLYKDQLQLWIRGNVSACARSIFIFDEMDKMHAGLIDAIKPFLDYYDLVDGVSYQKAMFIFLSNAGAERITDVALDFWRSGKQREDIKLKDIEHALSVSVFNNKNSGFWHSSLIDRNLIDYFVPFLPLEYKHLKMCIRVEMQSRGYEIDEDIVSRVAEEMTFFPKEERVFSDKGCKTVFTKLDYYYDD
Sequence of Streptavidin (Streptomyces avidinii) (P22629 whole entry, looked up): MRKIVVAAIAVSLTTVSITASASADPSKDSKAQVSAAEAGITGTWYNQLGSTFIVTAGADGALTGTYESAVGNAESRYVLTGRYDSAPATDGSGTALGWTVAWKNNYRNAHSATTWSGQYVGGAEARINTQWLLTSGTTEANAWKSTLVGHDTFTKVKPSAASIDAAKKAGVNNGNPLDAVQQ

Row | Compound | composite z-score [1] | z-score [2] | z-score [3] | z-score [4] | z-score [5] | composite z-score [6] | composite z-score [7] | composite z-score (Torsin-1A (Homo sapiens) [8]) | composite z-score (Torsin-1A (Homo sapiens) [9]) | composite z-score [10] | z-score [11] | composite z-score [12] | z-score [13] | z-score [14] | z-score [15] | z-score [16] | z-score [17] | z-score [18] | z-score [19] | z-score [20]
1 | CC(C)(C)OC(=O)CC[C@]1(C(=O)NCC(O)CO)N=C(c2ccc(OCCCO)cc2)O[C@H]1c1ccccc1N=[N+]=[N-] (stereo not given in full) | 0.112 | -1.01 (inactive) | -0.00253 (inactive) | -0.0808 (inactive) | -1.48 (inactive) | 1.38 | 0.32 | 0.172 | 0.565 | 0.0555 | 0.618 (inactive) | 0.215 | 29.9 (active) | 27.1 (active) | 1.38 (inactive) | 6.1 (inactive) | -0.465 | -3.04 (inactive) | 1.04 (inactive) | -1.68
2 | Cc1ccc(N2C(=O)c3ccccc3[C@](C)(C(=O)NCCCN(C)C)[C@@H]2c2ccc(CO)cc2)nc1 | -0.169 | 0.368 (inactive) | 0.414 (inactive) | 0.0279 (inactive) | 0.64 (inactive) | -0.0986 | -0.0983 | -1.38 | -1.27 | -1.01 | -0.666 (inactive) | -0.0058 | 1.23 (inactive) | 0.0681 (inactive) | 0.386 (inactive) | -0.135 (inactive) | -0.0873 | 0.627 (inactive) | 0.631 (inactive) | 0.199
3 | Cc1ccc(C(C)CC(O)C2C=CC3C(=O)N(C)C(=O)C3N2Nc2ccccc2)o1 (stereo not given) | 0.342 | -0.206 (inactive) | -0.368 (inactive) | 0.25 (inactive) | 0.471 (inactive) | 0.0989 | 0.0588 | 0.371 | -0.139 | 1.08 | -2.23 (inactive) | 0.356 | 2.46 (inactive) | 0.962 (inactive) | 0.684 (inactive) | 1.17 (inactive) | -1.4 | -1.73 (inactive) | -4.75 (inactive) | -3.53
4 | COC(=O)[C@]1(CCC(=O)OC(C)(C)C)N=C(c2ccc(OCCCO)cc2)O[C@@H]1c1ccccc1N=[N+]=[N-] | 0.827 | -2.64 (inactive) | -0.192 (inactive) | 0.834 (inactive) | 0.154 (inactive) | -0.0444 | -0.0658 | 0.154 | 0.0612 | 0.886 | -0.725 (inactive) | 0.0591 | 30.9 (active) | 25.9 (active) | 1.64 (inactive) | 5.32 (inactive) | -0.328 | -1.41 (inactive) | -0.601 (inactive) | -2.4
5 | NCCCCCCNC(=O)[C@@H]1C[C@@H]2C(=O)N3CCC[C@H]3C(=O)N2[C@@H]1c1cccc(OCCO)c1 | 0.587 | -0.182 (inactive) | 0.884 (inactive) | -0.386 (inactive) | -1.43 (inactive) | 0.56 | -0.024 | 2.21 | 1.07 | 0.513 | 1.82 (inactive) | 0.012 | 4.29 (inactive) | -0.643 (inactive) | 1.53 (inactive) | -1.8 (inactive) | -0.0015 | 1.62 (inactive) | 1.42 (inactive) | 0.99
6 | COC(=O)C[C@H]1O[C@@]2(C[C@@H]1[Si](C)(C)C)C(=O)N(C)c1ccccc12 | 0.0074 | -1.43 (inactive) | -0.355 (inactive) | 2.3 (inactive) | -0.923 (inactive) | 0.327 | -0.0468 | 0.185 | 0.117 | 1.44 | 3.12 (inactive) | 0.14 | -1.14 (inactive) | -0.694 (inactive) | -1.23 (inactive) | -1.92 (inactive) | 0.953 | -0.465 (inactive) | 0.764 (inactive) | 1.21
7 | CCCCC(=C=CC[C@H](O)c1ccc(CO)o1)CCO | 0.0119 | 0.0865 (inactive) | 0.0836 (inactive) | 0.96 (inactive) | 1.56 (inactive) | -0.144 | -0.128 | 1.39 | 0.587 | 1.69 | -0.258 (inactive) | -0.0445 | 2 (inactive) | 0.278 (inactive) | 0.517 (inactive) | 0.134 (inactive) | -0.189 | 0.802 (inactive) | -0.0669 (inactive) | -0.395
8 | C=CCOC(=O)[C@@H]1[C@H]2C(=O)O[C@H](c3ccccc3)[C@H](c3ccccc3)N2[C@H](c2ccc(OCCOC(=O)[C@H]3C[C@H]4C(=O)N5CCC[C@H]5C(=O)N4[C@H]3c3cccc(OCCO)c3)cc2)[C@@]12C(=O)Nc1ccc(I)cc12 | 0.473 | 0.0351 (inactive) | -0.699 (inactive) | 0.545 (inactive) | -0.206 (inactive) | 0.502 | -0.0552 | 0.438 | 0.618 | 1.97 | -0.565 (inactive) | -0.101 | 1.72 (inactive) | 1.39 (inactive) | -0.341 (inactive) | 0.84 (inactive) | -0.101 | 0.929 (inactive) | 0.788 (inactive) | 0.32
9 | CCCCN1CC=CC23O[C@@H]4/C=C\CCCOC(=O)C4[C@H]2C(=O)N(C(CO)C(C)C)[C@@H]3C1=O (stereo not given in full) | -0.256 | -0.352 (inactive) | 1.3 (inactive) | -0.22 (inactive) | -0.182 (inactive) | -0.275 | 0.419 | -0.277 | -0.455 | 1.14 | -0.539 (inactive) | -0.178 | 1.47 (inactive) | 0.701 (inactive) | 0.434 (inactive) | 0.505 (inactive) | -0.515 | 1.71 (inactive) | 0.808 (inactive) | 1.69
